Source: PubChem (National Center for Advancing Translational Sciences (NCATS))
Shown are actives, neighbours in structure and some others; about 19% of the full set was active somewhere.
ELG1 DNA repair = ELG1-dependent DNA repair inhibition. HEK293T ELG1-luciferase reporter, luminescence, 16 h; DNA damage induced by 5-fluorouridine. Potency, µM (top dose mostly 46.1 µM), for inactives: at the top dose activity change, negative = inhibition, most hits filed as inhibitors. 330,000 tested, 2.3% active; note: potency is the fitted concentration of half-maximal effect; nearly all actives have a fitted effect of over 55% in size
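Luminescence from the luciferase reporter, measured 30 min after ONE-Glo reagent at room temperature, was the read-out. Beforehand, 2,000 cells per well were exposed for 16 hr at 37 °C to 5-fluorouridine together with compound or vehicle.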
TDP1 cell noCPT = qHTS for Inhibitors of human tyrosyl-DNA phosphodiesterase 1 (TDP1): qHTS in cells in absence of CPT; Potency, µM (titrated, usually from 46.2 µM), inactives show at the top dose activity change, negative = growth inhibition, actives largely listed as inhibitors; DT40 Tdp1-/- hTDP1 cells, no CPT, ATP luminescence, 48 h; 420,000 tested, 15% active; note: potency is the fitted concentration of half-maximal effect; nearly all actives have a fitted effect of over 55% in size
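A cellular qHTS used chicken DT40 cells lacking endogenous Tdp1 but carrying stably transfected human TDP1. Compounds were applied without camptothecin, and cell growth kinetics were judged by ATP-dependent luminescence after ≥48 hr.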
HT1080 IDH1KD tx = toxicity to HT-1080 IDH1 knockdown cells (counter line) | AID 686971 | Potency, µM (series often up to 46.1 µM), for the others: at the highest dose activity, negative = toxicity, most hits filed as cytotoxic | HT-1080 IDH1 knockdown viability, ATP luminescence, 48 h | 360,000 tested, 2% active;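 note: potency is the fitted concentration of half-maximal effect; 0% = DMSO wells and -100% = cell-free medium wells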
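After a 2 h attachment period, IDH1KD HT-1080 cells took pin-transferred compound for 48 h at 37 °C; ATP-based luminescence after 10 min room-temperature reagent incubation reported viability.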
DT40 TDP1 CPT = DT40-hTDP1 cell growth loss with CPT. chicken DT40 Tdp1-/-;hTDP1 cells + 20 nM CPT, ATP luminescence, 48 h. Potency, µM (top dose mostly 46.2 µM), for the others: top-dose activity change, negative = growth inhibition, most hits filed as inhibitors. 420,000 tested, 12% active. AID 686979; note: potency is the fitted concentration of half-maximal effect; nearly all actives have a fitted effect of over 55% in size
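Cell growth measured by CellTiter-Glo luminescence after a minimum 48 h, 37 C compound exposure with 20 nM CPT in Tdp1-knockout DT40 cells stably expressing hTDP1, seeded 400/well; qHTS titration format.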
HT1080NT lethal = kills 2HG-producing HT-1080-NT fibrosarcoma cells; HT-1080-NT fibrosarcoma viability, CellTiter-Glo ATP luminescence, 48 h; Potency, µM (highest dose often 46.1 µM), inactives show top-dose activity, negative = less viability, hits mostly cytotoxic; 360,000 tested, 1.6% active;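 note: NT is the 2HG producing partner of a matched IDH1 knockdown line; potency is the fitted concentration of half-maximal effect; 0% = DMSO-treated cells and -100% = media-only wells without cells; nearly all actives have a fitted effect of over 55% in size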
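750 cells/well, RPMI + 5% FBS; 2 h settle, compound pin-transfer, 48 h at 37 degrees C. CellTiter-Glo 10 min RT, luminescence. Normalized to DMSO and media-only wells.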
IL-1B inflam inh = inflammasome signaling inhibition, IL-1 beta readout. activity change, % at 57.5 µM. THP-1 LPS/ATP IL-1B secretion, AlphaLISA, 16 h; active compounds read low. 360,000 tested, 4.7% active. AID 743279; in the data active = activity change below about -50%; inconclusive = mostly about -30% to -49%
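Secreted IL-1B measured by AlphaLISA bead assay after 16 h compound exposure of THP-1 cells; compounds (final up to 57.5 uM) added 1 h before LPS (250 ng/mL) and ATP (1.25 mM) stimulation; lower signal means less secretion.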
* hit, by the source's call; ? = inconclusive; . = no result given; [ ] = remark or other dose. Unless noted, calls come from the whole dose curve; as a rule, active = well fitted curve in the direction sought with a large enough effect; inconclusive = small, poorly fitted or top-dose-only effect, or another doubt; inactive = no such curve, though single readings can be large; an effect the other way counts as inactive or inconclusive. Unless noted, % is set by controls: 0 for no effect and ±100 for the full control effect.

SMILES	ELG1 DNA repair	TDP1 cell noCPT	HT1080 IDH1KD tx	DT40 TDP1 CPT	HT1080NT lethal	IL-1B inflam inh
Cc1cccc(C(=O)N2CCC(c3nc(-c4ccc(S(=O)(=O)N5CCOCC5)cc4)no3)CC2)c1	15%	21µM*	-1%	16µM*	6%	-53*
O=C(CNC(=O)c1ccco1)Nc1ccncc1	27%	-1%	3%	-7%	0%	-1
CCCCCCOc1ccc(/C(C)=N/NC2=NCCN2)cc1	-9%	?	-7%	?	-19%	-56*
c1cc(SC2CCCCC2)cc(-c2nc3cnccn3c2NC2CCCCC2)c1	?	?	?	?	?	-66*
Cc1ccc(C)c(N(C(=O)c2nsc(Cl)c2Cl)C(C(=O)NC2CCCC2)c2ccc(O)cc2)c1 (stereo unspecified)	-22%	?	-16%	?	-24%	-71*
CCn1c(NCCO)nc2c(c1=O)C(C)(CC)Cc1ccccc1-2 (stereo unspecified)	-5%	16µM*	-29%	?	?	4
COc1ccccc1NC(=O)c1cccc(NC(=O)c2ccco2)c1	?	?	-4%	-23%	7%	-22
COc1ccc(N2CCN(S(=O)(=O)CCNC(=O)COc3ccccc3C)CC2)cc1	?	?	-11%	?	9%	15
COc1cccc(CNC(=O)c2ccc(CS(=O)(=O)Cc3ccccc3C)o2)c1	-3%	23µM*	0%	29µM*	-24%	49
Cc1ccc(NC(=O)c2cnc(N3CCCCC3)c3ccccc23)cc1Cl	.	?	.	21µM*	.	.
COc1cccc(/C=N/NC(=O)C(=O)N2CCCCCC2)c1O	?	?	13µM*	?	?	144
Cn1ncc(Cl)c1C(=O)NCc1cc(C(C)(C)C)n[nH]1	?	18µM*	?	?	1%	20
COc1cc(/C=N/NC(=O)C2CC(=O)N(c3ccc(C)cc3)C2)cc(OC)c1OC (stereo unspecified)	?	-22%	2%	1%	-2%	-9
COc1ccc(NC(=O)c2ccc(-n3nc(C)cc3C)cc2)cc1OC	?	?	-2%	?	5%	-51*
N#Cc1ccccc1OCc1cccc(S(=O)(=O)N2CCOCC2)c1	0%	-4%	-10%	-11%	-11%[9.24 µM]	25
C=C(CO)C1Cc2c(ccc3c2OC2COc4cc(OC)c(OC)cc4C2C3=O)O1 (stereo unspecified)	.	0.24µM*	.	0.3µM*	.	.
COc1cc(OC)c(N(C)S(=O)(=O)c2cccc(C(=O)OCc3c(C)noc3C)c2)cc1Cl	18µM*	23µM*	-15%	?	-13%	61
COc1ccccc1C=NN=Cc1ccccc1OC	.	7%	10%	7%	18%	19
O=C(COc1ccc(Br)cc1)Nc1ccc(CN2CCOCC2)cc1	-5%	?	2%	?	1%	0
O=C(Cn1ccc2ccccc2c1=O)NCC(=O)N1CCN(c2ccccc2F)CC1	-8%	-14%	-11%	5%	-1%	0
COc1ccc(CCNC(=O)CCN2C(=O)C3CC=CCC3C2=O)cc1OC (stereo unspecified)	24%	23µM*	1%	?	3%	13
O=c1ccn([C@@H]2O[C@H](COS(=O)(=O)O)[C@@H](O)[C@H]2O)c(=O)[nH]1	12%	4.1µM*	-3%	5.2µM*	2%	-2
CCCn1nc(C(=O)N2CCN(c3ccccn3)CC2)c2ccccc2c1=O	?	?	2%	-17%	14%	38
O=C(CCSc1ccccn1)c1ccccc1	-1%	2.6µM*	?	2.3µM*	5%	?
COc1ccccc1C(C(=O)c1ccccc1)c1ccc(O)cc1 (stereo unspecified)	.	?	-17%	?	-30%	?
SMILES	ELG1 DNA repair	TDP1 cell noCPT	HT1080 IDH1KD tx	DT40 TDP1 CPT	HT1080NT lethal	IL-1B inflam inh
CCN(Cc1ccccc1)C(=O)CCS(=O)(=O)c1ccc2c(c1)NC(=O)CO2	2%	5%	23%	?	-3%	0
COc1ncc2nc(-c3cc(F)cc(F)c3)c(=O)n(CCC#N)c2n1	.	-24%	.	-1%	.	.
COc1cc2ccccc2cc1C(=O)Nc1cccnc1	?	?	-4%	-11%	-1%	0
COc1cc(C=C2C(=O)c3ccccc3C2=O)cc(OC)c1OC	10%	-5%	12%	?	19%	-7
Cc1ccccc1CN1CCCN(CC(=O)Nc2ccc3c(c2)OCCO3)S1(=O)=O	.	-24%	.	-30%	.	.
CC1(C)OC(=O)C2=C(C[C@@H](CCc3ccccc3)O[C@@H]2c2ccc(Cl)cc2)O1	.	?	?	?	?	-22
CCOc1ccc(NC(=O)Nc2ccccc2SC)cc1	?	23µM*	-23%	?	-22%	?
Cc1ccc(-c2cc3c(N4CCN(c5cc(C)ccc5C)CC4)nccn3n2)cc1	.	21µM*	.	23µM*	.	.
COc1ccc(-n2nc(C(=O)NCC(=O)N3CCN(c4ccccc4)CC3)c3ccccc3c2=O)c(OC)c1	?	?	2%	?	5%	-1
Cc1nnc(NCc2n[nH]c(=O)c3ccccc23)c2ccccc12	0%	10µM*	11µM*	5.8µM*	16µM*	-101*
CCC1CC(C(=O)Nc2ccccc2)C(=O)O1 (stereo unspecified)	.	1%	3%	1%	8%	0
O=C1[C@@H]2Cc3c([nH]c4ccccc34)C(c3ccc([N+](=O)[O-])cc3)N2C(=O)CN1C1CC1 (stereo partly specified)	?	4.6µM*	-24%	2.6µM*	?	-21
c1cc(-c2ccc3nncn3c2)ccc1CN1CCOCC1	.	-10%	?	-25%	17%	-9
N#Cc1nc(-c2ccc(F)cc2)oc1N1CCCC1	21%	21µM*	9%	7.3µM*	12%	-12
